Laboratory results as given in PubChem BioAssay AID488969 (Vanderbilt High Throughput Screening Facility, 2010).
Whole data set: some 110,000 compounds, median “z-score” near -0.1, cut for the highest 2% near 2. Only a selection was taken, and the highest values are over-represented in it overall. Calls of active or inactive are those of the source.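 The calls were made as follows: active = z-score in the third read window above 3 or below -3; inactive = the rest.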

molecular target: Metabotropic glutamate receptor 8 (Rattus norvegicus) (UniProt P70579); test: rat mGluR8 modulators via GIRK flux, primary screen, cell-based, thallium flux, HTS (AID 488969); conditions: HEK293 rat mGluR8, GIRK (G protein-gated inwardly rectifying potassium channel) thallium flux, FluoZin2; at 10 µM; stronger effect = higher value; submaximal glutamate (EC20) added with thallium
Sequence (P70579 whole entry, looked up): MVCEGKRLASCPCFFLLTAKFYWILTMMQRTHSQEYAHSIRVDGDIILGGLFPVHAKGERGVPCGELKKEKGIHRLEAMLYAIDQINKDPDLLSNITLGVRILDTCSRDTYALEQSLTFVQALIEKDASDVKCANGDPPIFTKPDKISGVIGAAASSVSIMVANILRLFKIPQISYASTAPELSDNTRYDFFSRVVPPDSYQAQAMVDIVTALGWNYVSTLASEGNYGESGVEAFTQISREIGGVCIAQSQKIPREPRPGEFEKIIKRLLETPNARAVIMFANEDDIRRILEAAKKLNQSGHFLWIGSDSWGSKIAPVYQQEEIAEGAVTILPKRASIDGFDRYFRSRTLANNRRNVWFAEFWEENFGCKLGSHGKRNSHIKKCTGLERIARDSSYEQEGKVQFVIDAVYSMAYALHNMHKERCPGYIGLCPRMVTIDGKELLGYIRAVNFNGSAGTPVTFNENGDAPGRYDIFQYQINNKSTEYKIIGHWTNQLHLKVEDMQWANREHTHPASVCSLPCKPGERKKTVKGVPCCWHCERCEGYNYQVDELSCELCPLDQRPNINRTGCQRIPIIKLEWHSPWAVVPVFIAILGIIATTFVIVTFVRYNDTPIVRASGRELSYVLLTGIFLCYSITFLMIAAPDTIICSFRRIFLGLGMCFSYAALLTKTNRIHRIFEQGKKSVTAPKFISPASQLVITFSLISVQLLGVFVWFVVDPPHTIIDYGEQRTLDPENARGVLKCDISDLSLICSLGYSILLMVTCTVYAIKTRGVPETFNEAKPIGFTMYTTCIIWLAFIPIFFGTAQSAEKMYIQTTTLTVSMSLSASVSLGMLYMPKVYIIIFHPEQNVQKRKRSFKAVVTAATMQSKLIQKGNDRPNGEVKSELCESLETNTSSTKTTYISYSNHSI

| SMILES | z-score |
| --- | --- |
| Cn1c(SCc2ccc(Br)cc2)nnc1-c1ccncc1 | -0.143 |
| CC(C)(C)NC(=O)/C(=C/c1ccco1)c1ccccc1 | -0.0597 |
| Cc1nn(CC(=O)NCc2cccc3ccccc23)c(=O)c2ccccc12 | -0.0519 |
| O=C(Nc1nnc(-c2ccc(Cl)cc2)o1)c1nc2ccccc2s1 | 4.07 (active) |
| CCCCNC(=O)c1ccccc1C(=O)NCCCC | 0.0704 |
| O=C1NCCCc2c1oc1ccc(O)cc21 | -0.602 |
| CCOC(=O)c1c(-c2ccc(C)cc2)csc1NC(=S)NC(=O)c1ccccc1 | 0.153 |
| COC(=O)c1ccc(NC(=O)C(=O)N2CCN(C(=S)NCCc3ccccc3)CC2)cc1 | -0.154 |
| Cc1ccc(-c2cn(-c3ccccc3)c(SCC(=O)NC3CCS(=O)(=O)C3)n2)cc1C (stereo unspecified) | 3.44 (active) |
| CCN1C(=O)CC(N2CCC(Nc3ccc(OC)cc3)CC2)C1=O (stereo unspecified) | 0.0918 |
| O=C(COC(=O)CCC1CCCC1)Nc1nc2c(F)c(F)c(F)cc2s1 | 2.48 |
| Cc1ccc(C(=O)NC(=S)NNS(=O)(=O)c2ccc(C)cc2)cc1 | 0.234 |
| O=C(NNC(=S)NC(=O)c1cccnc1)c1ccc(Cl)cc1 | 0.171 |
| COc1cccc2c1OC[C@@H](CO)[C@H]2N(C)C(=O)Nc1ccccc1 | 6.33 (active) |
| O=C(CCN1C(=O)COc2ccccc21)NCCCN1CCc2ccccc2C1 | 7.6 (active) |
| CC(=O)CSc1nc(N)c(C#N)c(-c2cccs2)c1C#N | -0.18 |
| O=C(NC1CC1)C1CCCN1S(=O)(=O)c1ccc2ccccc2c1 (stereo unspecified) | -0.112 |
| C/C(=N\NC(=O)c1ccc(C)cc1C)c1ccc(-n2ccnc2)cc1 | -0.0942 |
| COc1ccccc1C(=O)Nc1ccc(S(=O)(=O)N2CCc3ccccc32)cc1 | 0.187 |
| CCC(=O)NC(NC(=S)Nc1c(C)n(C)n(-c2ccccc2)c1=O)C(Cl)(Cl)Cl (stereo unspecified) | -0.491 |
| CCN1C(=O)/C(=C\N2CCCc3ccccc32)SC1=S | -0.289 |
| COc1cc(CCN2C(=O)c3cccc4cccc(c34)C2=O)c(S(=O)(=O)N2CCCCCC2)cc1OC | -0.297 |
| CCCCOC(=O)c1ccc(NC(=S)NC(=O)c2c(Cl)cnn2CC)cc1 | 8.06 (active) |

| SMILES | z-score |
| --- | --- |
| CNc1nc(SCc2ccccc2)nc(N2CCOCC2)n1 | -0.587 |
| O=C(O)c1cccc(-c2ccc(/C=N/NC(=O)c3cccnc3)o2)c1 | -0.216 |
| Cc1ccc(-n2c(SCC(N)=O)nnc2-c2ccccn2)cc1C | 0.0328 |
| COCCn1c(SCC(=O)Nc2ccc(N3CCOCC3)cc2)nc2ccccc21 | -0.228 |
| COCCCn1c(C)nnc1SCC(=O)NCc1ccco1 | -0.305 |
| Cc1c2ccccc2nc2c(F)c(NCCO)c(F)c(F)c12 | -0.746 |
| O=C1c2cccc3cccc(c23)C(=O)N1OS(=O)(=O)c1ccc(Cl)cc1 | 0.123 |
| S=C(NCc1ccccc1)NCc1ccccc1 | 0.346 |
| Cc1ccc(-c2csc(NC(=S)NC(=O)c3cccs3)n2)cc1 | -0.267 |
| CC1CCCN(CC(O)COc2ccc(Cl)cc2)C1 (stereo unspecified) | 0.149 |
| COc1ccc(NC(=S)NCc2ccco2)cc1 | -0.0213 |
| CCOC(=O)c1cc(-c2ccccc2)sc1NC(=O)C(C)OC(=O)c1cccnc1OCC (stereo unspecified) | 0.0703 |
| CCOC(=O)c1c(C)[nH]c(C(=O)OCCOc2ccccc2C)c1C | -0.0787 |
| O=C(NCC(=O)N(Cc1ccccc1)C(C(=O)NC1CCCC1)c1cccnc1)c1ccco1 (stereo unspecified) | -0.0981 |
| c1cc2c3c(cccc3c1)NC1(CCCCC1)N2 | -0.436 |
| O=C(CN1C(=O)c2cccc3cccc1c23)NCc1ccc2c(c1)OCO2 | -0.178 |
| O=C(Oc1ccccc1)c1cc2ccccc2o1 | 2.68 |
| Cc1cccc(OCCNc2cc(N3CCN(CCO)CC3)ccc2[N+](=O)[O-])c1 | -0.0985 |
| Cc1sc2ncnc(NCCc3ccc(S(N)(=O)=O)cc3)c2c1C | 0.0936 |
| COc1ccc(-c2cc(C(F)(F)F)nc(SCC(N)=O)n2)cc1 | 0.362 |
| S=C1NC(c2ccccc2)=NCN1c1ccc(Cl)cc1 | 3.19 (active) |
| Cc1ccc(S(=O)(=O)N2CCOCC2)cc1C(=O)Nc1ccc2c(c1)CCC2 | -0.205 |
| CCN(CC)c1ccc(NC(=O)c2cccnc2)cc1 | -0.663 |

| SMILES | z-score |
| --- | --- |
| O=c1c2ccccc2[nH]c(=S)n1CCCN1CCOCC1 | 0.0674 |
| Cc1ccc2nc(NC(=O)c3ccc4ncsc4c3)sc2c1 | 0.195 |
| COc1ccc(N2CCc3c(C)nc4c(OC)cc(OC)cc4c32)c(OC)c1 | 0.775 |
| Cc1noc(C)c1C(=O)N1CCN(CCc2ccccc2)CC1 | -0.189 |
| CCOc1ccccc1NC(=O)c1cccc(NC(=O)CC(c2ccccc2)c2ccccc2)c1 | -0.177 |
| CCOc1ccccc1C1CC(c2ccc(F)cc2)Nc2nc(N)nn21 (stereo unspecified) | -0.0345 |
| COC(=O)C1=C(C)OC(N)=C(C#N)C1c1ccccc1 (stereo unspecified) | -0.92 |
| CCNC(=S)N/N=C1\C(=O)c2cccc3cccc1c23 | 12.9 (active) |
| CCOC(=O)c1c(-c2ccccc2)csc1NC(=S)NC | 7.44 (active) |
| Cc1nnc(SCc2ccc(F)cc2Cl)s1 | -0.295 |
| O=C1c2cccc3cccc(c23)C(=O)N1CCN1CCN(C(=S)Nc2ccc(F)cc2)CC1 | -0.203 |
| CC(C)CCNC(=S)Nc1ccc([N+](=O)[O-])cc1 | 1.2 |
| CC1CCc2c(C(=O)Nc3nccs3)csc2C1 (stereo unspecified) | -0.208 |
| CCn1c2ccccc2c2cc(/C=N/n3cn[nH]c3=S)ccc21 | 11.5 (active) |
| O=C(Nc1cccc(F)c1)C1CCN(C(=O)c2ccccc2Cl)CC1 | -0.486 |
| C/C(=N/NC(=O)c1cc(Cl)ccc1O)C12CC3CC(CC(C3)C1)C2 | 3.19 (active) |
| O=C(Nc1ncc2c(n1)-c1ccccc1CC2)c1ccccc1 | -0.277 |
| COc1ccc(/C=C/C(=O)Nc2ccc(N3CCOCC3)cc2)cc1 | -0.219 |
| Cc1ccc(C(=O)NC(=S)NNC(=O)c2ccccc2[N+](=O)[O-])cc1 | 0.414 |
| COc1ccc(-c2nc(C)ncc2N=Nc2ccccc2)cc1 | -0.33 |
| CCOC(=O)Cn1c(=O)oc2cc(S(=O)(=O)NCCc3ccc(C)cc3)ccc21 | -0.171 |
| CCn1c(O)c(N=NC2=NC(=O)CS2)c2cc(C)ccc21 | 2.24 |
| CC1(C)CC(NS(=O)(=O)c2ccc(S(=O)(=O)N3CCOCC3)cc2)CCO1 (stereo unspecified) | 2.05 |

| SMILES | z-score |
| --- | --- |
| COc1ccc(N2C(=O)C3C4C=CC(CC4)C3C2=O)c([N+](=O)[O-])c1 (stereo unspecified) | -0.215 |
| COc1cc(OC)nc(NC(=O)CSc2nc3ccccc3o2)n1 | -0.294 |
| Cc1ccc(S(=O)(=O)N2CCCCC2)cc1NC(=O)COC(=O)c1cc[n+]([O-])cc1 | -0.223 |
| COC(=O)COc1cccc(NC(=O)c2cccs2)c1 | -0.153 |
| O=C(NC(=S)Nc1ccc(N2CCOCC2)cc1)c1ccc(Cl)cc1 | 0.272 |
| O=C(c1cnccn1)N(c1ccccc1)C1(C(=O)NC2CCCC2)CCCCC1 | 0.00523 |
| N#Cc1cc([N+](=O)[O-])cnc1Nc1ccccc1 | -0.521 |
| CCOc1ccc(-n2c(Cc3cc(=O)[nH]c(=O)[nH]3)nnc2SC(C)C(=O)OC)cc1 (stereo unspecified) | 12.7 (active) |
| CC1CCc2nn(CC(=O)N3CCc4ccccc43)cc2C1 (stereo unspecified) | 0.16 |
| Cc1cc(C)c2nc(NC(=O)c3cccc(S(=O)(=O)N4CCc5ccccc54)c3)sc2c1 | -0.315 |
| Cn1cccc1/C=N/n1c(-c2ccc(Cl)cc2Cl)n[nH]c1=S | 2.46 |
| COc1cccc(C(=O)Nc2ccccc2)c1 | -0.0644 |
| CCOC(=O)N1CCN(c2c(F)cc3[nH]c(=S)[nH]c3c2Br)CC1 | 6.26 (active) |
| CCOc1ccc2nc(SC3CC(=O)N(c4ccc(C)cc4)C3=O)sc2c1 (stereo unspecified) | 0.0229 |
| CCCNc1c(N)c(=O)oc2ccccc12 | -1.25 |
| CCCC(=O)Nc1nc2ccc(S(N)(=O)=O)cc2s1 | -0.295 |
| CN(C)C(=O)CSc1cccc2cccnc12 | 7 (active) |
| Cc1cc(Cl)ccc1OCC(=O)NC1CCCC1 | 0.0341 |
| CC(/C=N/n1c(C2CCCCC2)n[nH]c1=S)=C\c1ccccc1 | 2.13 |
| Cc1ccc(CNC(=O)CCCOc2cc(=O)n(C)c3ccccc23)o1 | -0.129 |
| Cc1ccc(-c2ccc(CCC(=O)O)n2C(C)C)cc1 | -0.00219 |
| COc1ccc(CC(=O)OCCN(C)C)cc1 | 0.0321 |
| O=C(COc1cccc2cccnc12)N1CCc2ccccc2C1 | 0.452 |

| SMILES | z-score |
| --- | --- |
| COc1ccccc1-c1c(C#N)c(SCC(=O)N2CCCC2)nc(C)c1C(N)=O | 0.169 |
| CCOC(=O)c1c(-c2ccc(C)o2)csc1NC(=O)COC(=O)c1cccs1 | 0.191 |
| CCn1c(SCC(=O)O)nc2sc3c(c2c1=O)CCC3 | -1.62 |
| CC(=O)N=C1SC2CS(=O)(=O)CC2N1c1ccc(-c2nc3ccc(C)cc3s2)cc1 (stereo unspecified) | 0.0589 |
| CCOC(=O)c1ccc(N/C=C2/CCCC(C)C2=O)cc1 (stereo unspecified) | 0.315 |
| CCOC(=O)c1sc(NC(=O)CN2CCCC2)c(C(=O)OCC)c1C | -0.225 |
| Cc1cccc(NC(=S)N=Nc2c(O)n(CN3CCOCC3)c3ccccc23)c1C | 2.19 |
| CC(Sc1nc(-c2ccccc2)cc(C(F)(F)F)n1)C(=O)N1CCOCC1 (stereo unspecified) | -0.153 |
| Cn1c(SCC(=O)NCc2ccco2)nc2ccccc2c1=O | -0.354 |
| CCOC(=O)C1=NN(C(C)=O)C2(CC(=O)N(c3cccc(C)c3)C2=O)C1 (stereo unspecified) | -0.0266 |
| COc1ccc(Cn2nnnc2C(c2ccc(C)cc2)N2CCN(C3CCCC3)CC2)cc1 (stereo unspecified) | 0.353 |
| CN1CCN(Cc2cc(Cl)c3cccnc3c2OC(=O)c2cccs2)CC1 | 0.273 |
| COc1cc(/C=C2/C(=O)N(c3ccccc3)N=C2C)ccc1OS(=O)(=O)c1ccccc1 | -0.322 |
| COCCNC(=O)c1cc2c(=O)n(C)c3ccccc3c2n1C | -0.524 |
| Cc1ccc(OCc2n[nH]c(=S)n2C2CCCCC2)cc1 | -1.04 |
| O=S(=O)(c1ccccc1)c1nc(-c2ccccc2)oc1N1CCCCC1 | -0.0433 |
| COc1ccc(NC(=O)Cn2c(=O)n(CC(=O)NCc3ccco3)c(=O)c3ccccc32)cc1 | 0.213 |
| CN(C)CCCN1C(=O)C(=O)/C(=C(/O)c2ccncc2)C1c1cccc(Br)c1 (stereo unspecified) | -0.318 |
| O=C(O)CCCC(=O)NCCc1ccncc1 | 0.0989 |
